We go through 1 molecule from PubChem BioAssay AID588740 (National Center for Advancing Translational Sciences (NCATS), 2011).

Activity calls are given as the source filed them. How the calls were made is not given here.

The test is described as follows: PC3M Cytotoxicity Assay for Compounds that Inhibit the Perinuclear Compartment: SAR. The conditions noted are these: PC3M-GFP viability, ATPLite luminescence, 24 h. The text has this:
The perinucleolar compartment (PNC) is a non-membrane-bound nuclear subdomain that is associated with but structurally distinct from the nucleolus. The PNC is a heritable trait, in which the number of PNCs per cell in daughter cells often mimics that of their mother cells. The PNC is heterogeneous in shape, is stable through interphase, disassembles during mitosis, and reassembles in early G1. The PNC is concentrated with newly synthesized RNA polymerase III (pol III) RNAs (MRP RNA, RNAse P H1 RNA, hY RNAs[hY1, 2, 5], Alu RNA, and SRP [7SL] RNA) and RNA binding proteins (nucleolin, PTB, CUG-BP, KSRP, Raver1, Raver2, and Rod). […] Extensive in vitro studies have shown that the PNC is unique to tumor cells and preferentially forms in tumor cells derived from solid tissues. Examination of cancer cell lines from various origins and malignant capacities has shown that PNC prevalence correlates with the malignancy of tumors and has the potential to be developed as a pan-cancer prognostic marker. […] Although the PNC is associated with a DNA locus and a handful of components have been identified, much remains to be investigated regarding the structure and function of the PNC and its mechanistic link to cancer. […]
1. […] Luminescencent signal was detected on a Viewlux CCD based imager (PerkinElmer) with a clear filter and a 30 second integration time. […]
On to `N=c1c2c(-c3ccccc3)c(-c3ccccc3)n(Cc3ccccc3)c2ncn1C1CCC(O)CC1` (stereo unspecified), for which the AC50 was 9.96 µM (active).

Broadly, the AC50 is the midpoint of the concentration-response curve, whichever way the signal moves.
